# Results taken from PubChem BioAssay AID602393 (Broad Institute, 2012).
# Screen size: about 350,000 compounds; about 7,000 (2%) were called active. The sample as a whole holds a higher share of actives than the screen did. A number with no mark means an inactive call. Rule as the data show it: active = activation above about 40%; inconclusive = no clear call, values can overlap the other calls; inactive = below that.
# Assay: Bmi1 luciferase reporter increase in mESCs, primary screen, esBAF inhibitor project, mouse ES cells, Bmi1 luciferase knock-in, single point (AID 602393);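 also: 0% = median of the plate's neutral control wells and 100% = double that signal; a rise in the Bmi1 reporter signal indicates esBAF inhibition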
# Conditions: 24 h, at 12.5 µM, stronger effect = higher value, 100% = twice the neutral-well signal
row,Compound,reporter increase
1,COC(=O)c1ccc(CSc2nc3cc(Cl)ccc3o2)cc1,-4.19%
2,Cc1nn(CCOc2ccccc2)c(=O)n1-c1ccccc1F,49.4% (active)
3,CO[C@@H]1CN(C)C(=O)c2ccc(NS(C)(=O)=O)cc2OC[C@@H](C)N(CC2CC2)C[C@@H]1C,1.93%
4,N#C[C@H]1[C@@H](c2ccc(C3=CCCCC3)cc2)[C@@H](CO)N1C(=O)NC1CCCCC1,7.57%
5,O=C(CN1C(=O)COc2ccccc21)Nc1ccc(F)cc1,72.1% (active)
6,CCCN(CC1CC1)C(=S)NC(=O)c1ccccc1Br,-4.35%
7,C[C@@H]1CCCCO[C@@H](CN(C)C(=O)c2ccccc2)[C@@H](C)CN([C@@H](C)CO)C(=O)c2cc(NS(=O)(=O)c3ccccc3)ccc2O1,12.6%
8,COCCNC(=O)C[C@@H]1C[C@@H]2c3cc(NC(=O)Nc4ccc(C(F)(F)F)cc4)ccc3O[C@@H]2[C@@H](CO)O1,-4.42%
9,CCS(=O)(=O)Nc1ccc2c(c1)C(=O)N(C)C[C@@H](OC)[C@@H](C)CN(C(=O)COC)[C@H](C)CO2,-2.28%
10,COC(=O)N(C)C[C@H]1OCc2ccccc2-c2ccccc2C(=O)N([C@@H](C)CO)C[C@H]1C,5.99%
11,O=C(Nc1n[nH]c(C(F)(F)F)n1)c1cccs1,-2.17%
12,COCC(=O)Nc1ccc2c(c1)C(=O)N(C)C[C@H](OC)[C@@H](C)CN(CC1CC1)[C@@H](C)CO2,-0.99%
13,CCOC(=O)c1ccccc1CN1C(=O)c2ccccc2S1(=O)=O,0.163%
14,Cc1ccc(-c2nc(COC(=O)c3c(C)noc3C)cs2)cc1,76.6% (active)
15,COc1ccc(/C=C/C(=O)c2cc(Br)ccc(=O)c2O)cc1,-9.92%
16,COC(=O)c1ccc(/C=C/c2c(-c3ccc(OC)cc3)sc3ccccc23)cc1,0.121%
17,COCC#Cc1cnc2c(c1)C(=O)N([C@H](C)CO)C[C@H](C)[C@H](CN(C)C(=O)Nc1cc(F)ccc1F)O2,-0.321%
18,C[C@@H]1CN([C@H](C)CO)C(=O)c2cc(Br)cnc2O[C@@H]1CN(C)C(=O)C1CC1,-3.93%
19,COc1cccc(NC(=O)N(C)C[C@H]2OCc3ccccc3-c3ccccc3C(=O)N([C@H](C)CO)C[C@@H]2C)c1,4.73%
20,C[C@@H]1CCCCO[C@@H](CN(C)Cc2ccncc2)[C@@H](C)CN([C@@H](C)CO)C(=O)c2cc(N(C)C)ccc2O1,1.32%
21,Cc1ccccc1CC1(CO)CCCN(C(=O)c2cc(-c3ccccc3)no2)C1 (stereo not drawn),-3.48%
22,Cc1ccc(NC(=O)c2ccn(C(=O)Nc3ccccc3)n2)c(C)c1,33.7%
23,Cc1noc(C)c1S(=O)(=O)N(C)C[C@@H]1Oc2ccc(NC(=O)Cn3cnnn3)cc2CC(=O)N([C@@H](C)CO)C[C@H]1C,-6.08%
24,CNC[C@H]1OCCCC[C@@H](C)Oc2ccc(NC(=O)Cc3ccccc3)cc2C(=O)N([C@H](C)CO)C[C@@H]1C,-1.06%
25,C[C@@H]1CN([C@@H](C)CO)S(=O)(=O)c2ccc(-c3cccnc3)cc2O[C@H]1CN(C)CC1CCOCC1,2.46%
26,COc1ccc(C(=O)NC(C)CCc2ccccc2)c(OC)c1 (stereo not drawn),-1.75%

row,Compound,reporter increase
1,C[C@H](CO)N1C[C@H](C)[C@H](CN(C)Cc2ccc(C(F)(F)F)cc2)Oc2ccc(NC(=O)CCCCCC(=O)Nc3ccccc3N)cc2CC1=O,-12.1%
2,COc1cccc(-c2cnc3c(c2)C(=O)N([C@H](C)CO)C[C@H](C)[C@H](CN(C)C(=O)NC(C)C)O3)c1,-3.06%
3,Cc1cc(=O)c2ccc(NC(=O)c3ccccc3)cc2[nH]1,1.23%
4,COc1ccccc1CNC(=O)COC(=O)c1sc(C)nc1C,6.65%
5,O=C(Nc1ccccc1)N1CCN(C2c3ccccc3-c3ccccc32)CC1,4.83%
6,COc1ccccc1-c1cnn2c(N3CCOCC3)cc(C)nc12,57.3% (active)
7,COc1ccccc1C#Cc1ccc2c(c1)O[C@@H](CN(C)Cc1cncnc1)[C@H](C)CN([C@@H](C)CO)S2(=O)=O,8.66%
8,CN1C(=O)c2cc(NC(=O)c3cscn3)ccc2OC[C@H]2O[C@@H](CC(=O)NCC3CC3)CC[C@H]21,1.7%
9,CC(=O)c1cc(C#N)c(SCC(=O)Nc2nccs2)nc1C,64.7% (active)
10,COc1ccccc1S(=O)(=O)N[C@@H]1C=C[C@H](CC(=O)N2CCOCC2)O[C@@H]1CO,-2.3%
11,Cc1ccc(C(=O)N2CCCc3ccccc32)c(Cl)c1,-0.356%
12,O=C(NC1CCCCC1)N[C@H]1CC[C@H](CCNS(=O)(=O)c2ccc(F)cc2)O[C@H]1CO,12.9%
13,CCOC(=O)c1c(N)nn(C(=O)c2ccccc2)c1-c1ccccc1,-1.4%
14,COc1ccccc1-c1sc2ccccc2c1-c1ccc(C(C)=O)cc1,34.4%
15,CCOc1cc2ccccc2cc1C(=O)Nc1ccccn1,18.4%
16,CC(C)NC(=O)N[C@@H]1CC[C@H](CC(=O)NCCN2CCCC2)O[C@@H]1CO,-2.08%
17,COc1ccc(C2CC(c3ccccc3)=NN2C(=O)c2ccc(Cl)c([N+](=O)[O-])c2)cc1 (stereo not drawn),-0.268%
18,CS(=O)(=O)N1CCc2cc(C(=O)Nc3ccccc3Br)ccc21,34.7%
19,COc1ccccc1C(=O)Nc1ccc2c(c1)C(=O)N(C)C[C@@H](OC)[C@@H](C)CN(CC1CC1)[C@@H](C)CO2,2.64%
20,CCc1ccc(NC(=O)Cn2nnc(C(=O)NCc3ccc4c(c3)OCO4)c2N)cc1,-0.239%
21,COc1ccc(N=C(C)c2sc3ccccc3c2O)cc1,50.4% (active)
22,CCC(=O)N1c2ccc(S(=O)(=O)CCC(=O)N3CCN(c4ccccc4)CC3)cc2CC1C (stereo not drawn),29.9%
23,COCC1CCN(C(=O)CCc2nnc(C3(c4ccc(Cl)cc4)CCC3)o2)C1 (stereo not drawn),52% (active)
24,O=C(NCC(=O)N1CCN(c2ccccc2F)CC1)c1cccs1,28.1%
25,COCCNC(=O)COc1ccccc1C,0.533%
26,CC(C)=C1SC(N2CCN(c3cccc(C)c3)CC2)=NC1=O,-1.1%

row,Compound,reporter increase
1,C/C=C/c1cnc2c(c1)C(=O)N([C@@H](C)CO)C[C@H](C)[C@H](CN(C)C(=O)CN1CCOCC1)O2,1.11%
2,COc1ccc(NC(=O)Nc2cccc3c2O[C@H](CN(C)Cc2ccc(Cl)c(Cl)c2)[C@H](C)CN([C@@H](C)CO)C3=O)cc1,4.75%
3,COc1ccc(C(=O)OCC(=O)Nc2cc(C)on2)cc1F,0.512%
4,O=C(Nc1ccon1)c1sc2ccccc2c1Cl,48.7% (active)
5,O=C(Cc1ccncc1)NCC[C@H]1CC[C@H](NC(=O)C2CC2)[C@H](CO)O1,-2.52%
6,Cc1cc(-c2cccs2)nc(-n2cccc2)n1,17.4%
7,COCC#Cc1cnc2c(c1)C(=O)N([C@@H](C)CO)C[C@@H](C)[C@@H](CN(C)C(=O)c1cccnc1)O2,3.33%
8,Cc1nonc1C(=O)N/N=C/c1ccc(O)cc1,50.7% (active)
9,CCOC(=O)c1c(C)[nH]c(C(=O)OCC(=O)N2CCCC2=O)c1C,47% (active)
10,Cc1ccc(NC(=O)Cn2nnc(C(=O)NCc3ccco3)c2N)c(C)c1,3.66%
11,Cc1ccc(S(=O)(=O)N[C@H]2CC[C@H](CC(=O)NCc3ccccc3F)O[C@@H]2CO)cc1,-2.95%
12,COc1ccc(C(=O)COC(=O)C(O)c2ccccc2)c(OC)c1 (stereo not drawn),67.1% (active)
13,O=C(NCCc1ccccc1)c1cccc(NC(=O)c2ccccc2)c1,42.6% (active)
14,Cc1ccc(S(=O)(=O)NCC(=O)Nc2ccc3c(c2)OCCO3)cc1,-6.84%
15,CCC(=O)N(C)C[C@@H]1Oc2cc(C#CC(C)(C)O)ccc2S(=O)(=O)N([C@@H](C)CO)C[C@@H]1C,1.13%
16,O=C(CSCc1ccc(Cl)cc1)N1CCCCC1,47.9% (active)
17,CN1CCN(C(=O)C[C@H]2C[C@H]3c4cc(NC(=O)C5CCC5)ccc4O[C@H]3[C@H](CO)O2)CC1,1.39%
18,CO[C@H]1CN(C)C(=O)c2ccc(NS(=O)(=O)c3cn(C)cn3)cc2OC[C@@H](C)N(CC2CC2)C[C@H]1C,-8.79%
19,CCCN(C)C[C@@H]1Oc2cc(C#Cc3ccc(F)cc3)ccc2S(=O)(=O)N([C@H](C)CO)C[C@H]1C,-2.93%
20,Cc1ccc(O)c(NC(=O)c2cc(-c3ccco3)on2)c1,69.9% (active)
21,CCCc1cc(C(=O)N2CCCC(CO)(CCCc3ccccc3)C2)n(C)n1 (stereo not drawn),9.89%
22,C[C@@H]1CN([C@@H](C)CO)C(=O)c2cc(NC(=O)Nc3cccc4ccccc34)ccc2O[C@@H](C)CCCCO[C@@H]1CN(C)S(=O)(=O)c1ccc(Cl)cc1,2.17%
23,C[C@H](CO)N1C[C@H](C)[C@H](CN(C)C(=O)C2CCOCC2)Oc2ncc(-c3ccccc3F)cc2C1=O,-0.932%
24,COc1ccc(C(=O)NC2=NCCS2)c(OC)c1,-5.27%
25,c1ccc2c(c1)CCc1snnc1-2,-3.35%
26,COc1ccc(NC(=O)Nc2ccc3c(c2)CC(=O)N([C@@H](C)CO)C[C@@H](C)[C@H](CN(C)C(=O)NC2CCCCC2)O3)cc1,3.44%
